From PubChem BioAssay AID686979 (National Center for Advancing Translational Sciences (NCATS), 2013) come the findings set out here.

Values joined by “and” are separate entries in the source; they are usually repeats but may differ in a detail not shown here. Equal entries are not always repeated. The whole screen tested about 420,000 compounds, of which about 50,000 (12%) were called active. Where a call stands in place of a potency, no number is given. Another 26% or so got no clear call; they are omitted. The call rests on the fitted dose curve; in most records, active means well fitted inhibition curve with a large enough effect; inconclusive means small, poorly fitted or top-dose-only effect; inactive means flat fitted curve, though single readings scatter. The full list was thinned out, with actives kept by preference. A structure can be active in one record and inactive in another.
Potency means the concentration at half of the fitted maximal effect.

The experiment in a line: qHTS for Inhibitors of human tyrosyl-DNA phosphodiesterase 1 (TDP1): qHTS in cells in presence of CPT. Further: nearly all actives have a fitted effect of over 55% in size. As to conditions: chicken DT40 Tdp1-/-;hTDP1 cells + 20 nM CPT, ATP luminescence, 48 h; series mostly up to 46.2 µM. The method in brief: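 Chicken DT40 Tdp1-/- cells complemented with human TDP1, 400 cells/well, exposed to compounds plus 20 nM camptothecin for at least 48 h at 37 C; viability read as ATP content by CellTiter-Glo luminescence.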
On the technique in general: qHTS replaces the single test concentration by a dilution series.
On to `O=C(NCc1ccncc1)C1CCCN(S(=O)(=O)c2ccc(Br)cc2)C1` (stereo not given), for which the Potency entry is “inactive”.

Turning to `O=C(Cc1ccccc1)N1N=C(c2ccncc2)CC1(O)C(F)(F)F` (stereo not given), the Potency result is “inactive”.

For `CCOC(=O)/C=C/CN(C(=O)OC(C)(C)C)S(=O)(=O)N1CC=CC1`, the Potency result was “inactive”.

For the compound `O=S(=O)(c1ccc(F)cc1)N1CCN(Cc2ccccc2C(F)(F)F)CC1`, the Potency entry was “inactive”.

Take `Cc1cccc(C)c1OCC(=O)NC(Cc1c[nH]c2ccccc12)C(=O)O` (stereo not given): the Potency result is “inactive”.

As to `O=C(Nc1cccc2cccnc12)c1ccc2sc([C@H]3C[C@H](O)[C@@H](CO)O3)nc2c1`, the Potency is 18.4 µM (active).

As to `NS(=O)(=O)c1ccc(-c2ccc(/C=C3\SC(=O)NC3=O)o2)cc1`, the Potency result is “inactive”.

On to `CCC(=O)Oc1cccc(C(=O)Nc2ccc(-c3nnc(-c4ccco4)o3)cc2)c1`, for which the Potency was 6.51 µM (active).

On to `CCOc1ncccc1C(=O)OCC(=O)c1c[nH]c2ccccc12`, for which the Potency result is “inactive”.

`S=C(c1ccccc1)N1CCCC1`: the Potency entry was “inactive”.

With `CSCCC(NC(=O)c1ccco1)C(=O)NCCc1ccc(F)cc1` (stereo not given), the Potency entry was “inactive”.

Turning to `COCCCNS(=O)(=O)c1cccc(S(=O)(=O)c2cccc(S(=O)(=O)NCCCOC)c2)c1`, the Potency entry was “inactive”.

`Cc1ccccc1OCC(=O)NCC(=O)OCC(=O)c1ccc2ccccc2c1`: the Potency entry is “inactive”.

On to `CCC1(CC)NC(=O)N(Cc2nc3ccccc3s2)C1=O`, for which the Potency entry was “inactive”.

Turning to `CN(C)c1ccc(S(=O)(=O)NCC(=O)NCC2CCCCC2)cc1[N+](=O)[O-]`, the Potency result is “inactive”.

Regarding `Nc1cccc(-c2cncc(N3CCN(Cc4ccccn4)CC3)n2)c1`, the Potency result was “inactive”.

For the compound `CC(=O)N1CCN(CC(=O)Nc2ccc(SC(F)F)cc2)CC1`, the Potency result was “inactive”.

As to `CN(Cc1cn(Cc2ccc(C(F)(F)F)cc2)nn1)C1CN(Cc2cn(Cc3ccc(C(F)(F)F)cc3)nn2)S(=O)(=O)C1` (stereo not given), the Potency was 6.51 µM (active).

As to `COc1ccc(CCNc2nc3c(-c4cccc(F)c4)nnn3c3ccccc23)cc1OC`, the Potency result was “inactive”.

In the case of `O=c1c(NCc2cccs2)nccn1-c1ccccc1`, the Potency entry is “inactive”.

As to `COc1cc2c(cc1OC)CC(=O)N(CCCN(C)C[C@H]1Cc3cc(OC)c(OC)cc31)CC2`, the Potency result was “inactive”.

Regarding `O=C(CN1CCN(S(=O)(=O)c2cccc(Cl)c2)CC1)N1CCCCC1`, the Potency entry is “inactive”.

With `Cc1cc(OC(C)C(=O)NC2CC(C)(C)NC(C)(C)C2)c2c(C)cc(=O)oc2c1` (stereo not given), the Potency result is “inactive”.

As for `O=C(COC(=O)c1ccc(F)cc1)NCCCc1ccccc1`, the Potency entry is “inactive”.

As for `CCOC(=O)c1cccc(NC(=O)c2cc(CN3CCCC3)on2)c1`, the Potency result is “inactive”.

On to `CCCN1C2CCCC1CC(NC(=O)NC13CC4CC(CC(C4)C1)C3)C2` (stereo not given), for which the Potency is 16.4 µM (active).

On to `O=C(O)c1ccccc1-c1ccccc1C(=O)Nc1cccc2ccccc12`, for which the Potency entry was “inactive”.

For the compound `Cc1ccc(OCCC(=O)Nc2ccc(S(=O)(=O)Nc3nccs3)cc2)cc1`, the Potency result was “inactive”.

Consider `COc1ccc(C(=O)NC2CCCc3c2cnn3-c2cccc(C)c2C)c(OC)n1` (stereo not given), for which the Potency is 10.3 µM (active).

`COc1ccc(NC(=O)CSc2nnc(C3CC3)n2C)cc1S(=O)(=O)N1CCCCC1`: the Potency result is “inactive”.

Turning to `CCOC(=O)c1cc2c(n(-c3ccc(C)cc3)c1=O)CCCC2=O`, the Potency result was “inactive”.

`CCc1ccccc1OCC(=O)Nc1ccc(C)c(S(=O)(=O)N2CCCCCC2)c1`: the Potency is 14.6 µM (active).

In the case of `Cn1c(Nc2cccc(Cl)c2)nc2ccccc21`, the Potency result is “inactive”.

Take `O=C(Nc1ccc(Br)cc1)c1cccc(NC(=O)C2C3CC4OC(=O)C2C4C3)c1` (stereo not given): the Potency result was “inactive”.

As for `Cc1cccc(C(=O)Nc2ccc(S(=O)(=O)N3CCCCC3c3cccnc3)cc2)c1` (stereo not given), the Potency is 23.1 µM (active).

As to `COc1ccc(-c2onc(C)c2C)cc1S(=O)(=O)NCC1CCN(Cc2cccc(F)c2)CC1`, the Potency is 20.6 µM (active).

Consider `CCOC(=O)n1c(SCC(=O)N(CC)CC)nc2ccccc21`, for which the Potency entry was “inactive”.

`CC(C)c1ccc(NC(=O)COC(=O)c2ccc(CN3CCCC3=O)cc2)cc1`: the Potency entry was “inactive”.

On to `CCC(=O)N1CCC(C)(C(=O)Nc2cc(OC)c(OC)c(OC)c2)C1` (stereo not given), for which the Potency entry was “inactive”.

`COC(=O)c1cccc(N2C(=O)C3C4C=CC(CC4)C3C2=O)c1` (stereo not given): the Potency entry is “inactive”.

On to `CCCCCCCC/C=C\CCCCCCCC(=O)OC[C@H](CO)OC(C)=O`, for which the activity change, negative = growth inhibition is 0.476% [at 4.12 µM] (inactive).

For `O=C1C(=O)N(CCCN2CCOCC2)C(c2ccc([N+](=O)[O-])cc2)/C1=C(\O)c1ccc2c(c1)OCCO2` (stereo not given), the Potency result is “inactive”.

Regarding `O=C1CC(c2ccccc2)C(c2ccccc2)=NN1` (stereo not given), the Potency result is “inactive”.

For the compound `O=C(Nn1cnc2ccccc2c1=O)c1ccccc1`, the Potency entry is “inactive”.

As to `CC(=O)Nc1ccc(/C=N/Nc2ccc(C(=O)c3c(C)cc4ccccn34)cc2[N+](=O)[O-])cc1`, the Potency is 18.4 µM (active).

With `COc1ccc(S(=O)(=O)N2CCN(c3cnccn3)CC2)cc1`, the Potency entry was “inactive”.

`O=C(O)C1CCC(CNS(=O)(=O)c2ccc(Br)cc2)CC1` (stereo not given): the Potency result is “inactive”.

In the case of `CCc1c(C)nc2cc(C)[nH]n2c1=O`, the Potency result was “inactive”.

As to `CCn1nnnc1SCC(=O)Nc1ccc(N(C)C)cc1`, the Potency result was “inactive”.

`Cc1ccccc1CNC(=O)C1CCCN(S(=O)(=O)N(C)c2ccc(F)cc2)C1` (stereo not given): the Potency is 23.1 µM (active).

Consider `CC1(C)Cc2c(cnn2-c2cccc(F)c2)C(NC(=O)c2cc[n+]([O-])cc2)C1` (stereo not given), for which the Potency entry is “inactive”.

For the compound `Cc1ccc(C)c(N2CCN(S(=O)(=O)c3ccc4c(c3)C(C(C)C)C(=O)N4)CC2)c1` (stereo not given), the Potency is 20.6 µM (active).

Turning to `Cc1ccc(S(=O)(=O)CCC(=O)OCC(=O)NCCc2ccc(S(N)(=O)=O)cc2)cc1`, the Potency result is “inactive”.

Turning to `Cc1[nH]n(-c2ccc(Cl)cc2)c(=O)c1/C=N/n1c(C)nc2ccccc2c1=O`, the Potency is 20.6 µM (active).

With `O=C(Nc1ccc(S(=O)(=O)N2CCCCC2)cc1)c1cnccn1`, the Potency result is “inactive”.

For the compound `Cc1ccc(NC(=O)CN2CCCCC2)c2c1CC(C)(C)O2`, the Potency entry was “inactive”.

Consider `Cc1ccc(-c2nnc(CN3CCN(C)CC3)o2)cc1`, for which the Potency result was “inactive”.

With `Cc1c(Cl)cnc(NC(=O)COC(=O)C2CCCC2)c1Cl`, the Potency result is “inactive”.

With `CCOC(=O)c1[nH]c2c(c1-c1ccccc1)C(=O)CC(c1ccc(Cl)cc1)C2` (stereo not given), the Potency result was “inactive”.

On to `CN1CCN(NC(=O)Nc2ccc(Br)cc2)CC1`, for which the Potency result is “inactive”.

For `CC(C)Oc1ccc(CNC(=O)C2CCN(c3nc4ccccc4n(C)c3=O)CC2)cc1`, the Potency entry was “inactive”.

On to `CC(Nc1nc(C(F)(F)F)nc2ccccc12)c1cccs1` (stereo not given), for which the Potency is 16.4 µM (active).

Regarding `CC1CCC(N2CC(=O)N(CCC3=CCCCC3)C(c3ccc(F)cc3)C2=O)CC1` (stereo not given), the Potency was 13 µM (active).

With `CC(C)N(C(=O)CSc1nc(COc2ccccc2)nc2ccccc12)C(C)C`, the Potency is 23.1 µM (active).

Turning to `Cc1ccc(-c2cn3c(n2)sc2cc(C(=O)NCc4cccs4)ccc23)c(C)c1`, the Potency was 23.1 µM (active).

With `CC(C)Cc1nnc(NC(=O)CCc2ccccc2)s1`, the Potency result is “inactive”.

With `CCOC(=O)C1(Cc2ccccc2C)CCCN(S(C)(=O)=O)C1` (stereo not given), the Potency entry was “inactive”.

As for `COc1ccc(C2CC(c3cccs3)=NN2C(=O)COC(=O)c2cc3ccccc3cc2O)cc1OC` (stereo not given), the Potency entry was “inactive”.

As for `Cc1cccc(NC(=O)N2CCN(C)c3ncccc32)c1C`, the Potency entry is “inactive”.

On to `COc1ccc(CNC(=O)C(C)n2nc(C)c3c(C)n(-c4ccccc4)nc3c2=O)c(OC)c1` (stereo not given), for which the Potency is 16.4 µM (active).

As to `CCOC(=O)c1cc2c(=O)n3ccccc3nc2n(CCCOC)c1=NC(=O)C(C)(C)Oc1ccc(Cl)cc1`, the Potency result was “inactive”.

`CC1=C(C/C=C(\C)CCCC(C)CCCC(C)CCCC(C)C)C(=O)c2ccccc2C1=O` (stereo not given): the Potency result was “inactive”.

With `CC(C)OCCCNC(=O)c1ccc(C2SCC(=O)N2Cc2ccco2)cc1` (stereo not given), the Potency entry was “inactive”.

`FC(F)(F)c1nnc2sc(-c3ccco3)nn12`: the Potency result was “inactive”.

With `Cc1ccc(C(=O)OCC(=O)NC2CCCCCCC2)cc1C`, the Potency result is “inactive”.

Regarding `CCC(=O)Nc1ccccc1C(=O)N1CCN(Cc2ccccc2)CC1`, the Potency result was “inactive”.

Regarding `CCc1ccccc1N1CC(c2nc3ccccc3n2CCCCOc2ccccc2)CC1=O` (stereo not given), the Potency result was “inactive”.

Take `CCOC(=O)c1cccc(NC(=O)CCc2c(C)nc3ncnn3c2C)c1`: the Potency result is “inactive”.

On to `Cc1cc(NC(C)C)n2c(nc3ccccc32)c1C#N`, for which the Potency result was “inactive”.

Consider `O=C(CC[C@H]1O[C@@H](n2ccc(=O)[nH]c2=O)[C@H](O)[C@@H]1O)N[C@H](Cc1ccccc1)C(=O)NCCCN1CCCC1=O`, for which the Potency result is “inactive”.

With `COc1cc(NC(=O)c2[nH]cnc2C(N)=O)cc(C(=O)Nc2cccc(C(F)(F)F)c2)c1`, the Potency was 20.6 µM (active).

Regarding `COc1ccc(CNC(=O)CN2C(=O)c3ccccc3S2(=O)=O)cc1`, the Potency entry was “inactive”.

As for `COc1ccc(C2Nc3ccc(NC(=O)COC(C)=O)cc3C(=O)N2Cc2ccccc2)cc1COc1ccc(NC(C)=O)cc1` (stereo not given), the Potency is 17.8 µM (active).

In the case of `CCOc1ccc(CNC(=O)c2ccc3c(c2)nnn3C2CCCC2)cc1`, the Potency entry is “inactive”.

As for `COc1ccccc1OCC(=O)Nc1nnc2n1CCS2`, the Potency result is “inactive”.

`CC1CCCCN1CCCNC(=O)Cn1ncc2c([nH]c3ccccc32)c1=O` (stereo not given): the Potency entry was “inactive”.

With `CCc1cc2c(cc3c(=O)n(CC(=O)N4CCN(c5cc(Cl)ccc5C)CC4)ncn32)s1`, the Potency entry was “inactive”.

Consider `COc1cc(OC)cc(C(=O)NCC(=O)OCC(=O)NC(C)CCc2ccccc2)c1` (stereo not given), for which the Potency entry is “inactive”.

As for `O=C(/C=C/c1ccc(Cl)cc1)Nc1ccc(S(=O)(=O)Nc2ncccn2)cc1`, the Potency result was “inactive”.

`Cc1nc(C(F)(F)F)ccc1C(=O)N1CCC1(C)C(=O)NS(=O)(=O)c1ccc(F)cc1F` (stereo not given): the Potency result is “inactive”.

As for `CCCN1C(=O)C(Cc2nc3ccccc3c(=O)n2-c2ccccc2)c2cc(C)ccc21` (stereo not given), the Potency entry is “inactive and 16.4 µM (active)”.

With `Cc1ccc(S(=O)(=O)/N=C(\N)c2ccc(F)cc2)cc1`, the Potency entry is “inactive”.

Turning to `COc1ccc(-c2[nH][nH]c(=O)c2NC(=O)c2ccc([N+](=O)[O-])cc2)cc1`, the Potency entry is “inactive”.

Regarding `COc1ccc(CCNC(=O)CN2C(=O)CCSc3ccccc32)c(OC)c1`, the Potency result was “inactive”.

In the case of `O=C(COC(=O)c1cc(-c2cccs2)nn1-c1ccccc1)Nc1cc([N+](=O)[O-])ccc1Cl`, the Potency entry was “inactive”.

For the compound `CC(C)(C)n1nnnc1C(c1ccccc1F)N1CCN(C(=O)c2ccco2)CC1` (stereo not given), the Potency result is “inactive”.

Take `CCOc1ccc(C(=O)Nc2ccncc2)cc1`: the Potency is 10.3 µM (active).

`COc1cc2c(cc1OC)C(c1ccncc1)CC(=O)N2` (stereo not given): the Potency result is “inactive”.

Take `CC(C)OC(=O)c1c(NC(=O)c2ccco2)sc2c1CCCC2`: the Potency entry is “inactive”.

`NC(=S)N/N=C/c1coc2cc(Cl)ccc2c1=O`: the Potency result was “inactive”.
